APP transl inh = inhibitors of APP translation via 5'UTR reporter, primary screen, APP 5'UTR luciferase, SH-SY5Y cells | SH-SY5Y APP 5'UTR-luciferase reporter, luminescence | inhibition, % at 2 µM | hit rate 0.82% among 190,000 | AID 1285, 2008;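 active = inhibition above a set limit, derived from the sample mean plus 3 SD, cut at about 45% in these data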
aSyn 5UTR inh = MLPCN primary screen, SNCA 5' untranslated region; alpha-synuclein 5'UTR reporter, inhibitor activity; hit rate 0.82% among 300,000; inhibition, % (tested at 7.5 µM); in the data active = inhibition above about 60%;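 note: H4 neuroglioblastoma cells stably carrying SNCA 5'UTR luciferase fusion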
BaF3 tox = parental Ba/F3 cell viability inhibition, counter-screen for JAK2V617F inhibitor project, murine pro-B, CellTiter-Glo luminescence; CellTiter-Glo ATP luminescence; hit rate 1.1% among 220,000; AID 1486, 2009; inhibition, % at 5.6 µM;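 active = inhibition above a per-campaign cutoff, the mean inhibition of all tested compounds plus 3 SD, cut at about 27% in these data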
IEC-6 cytotox = cytotoxicity in IEC-6 intestinal epithelial cells, primary screen, cytotoxicity control for KLF5 inhibitor project, cell-based, luminescence; IEC-6 cytotoxicity, luminescence viability; AID 1825, 2009; hit rate 0.78% among 290,000; inhibition, % at 5 µM; in the data active = inhibition above about 22%
Ba/F3 V617F tox = reduced viability of JAK2V617F-dependent Ba/F3 cells, primary screen, JAK2V617F inhibitor project, cell-based, Ba/F3 EpoR-JAK2V617F, luminescence | ATP luminescence | inhibition, % at 5.6 µM | hit rate 1.1% among 220,000 | AID 1446, 2008;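 active = inhibition above the campaign mean plus 3 SD over all tested compounds, cut at about 24% in these data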;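 note: cytokine-independent growth of Ba/F3 cells driven by EpoR plus mutant JAK2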
KLF5 inh = KLF5 expression inhibitors, primary screen, DLD-1 cells, luminescence. DLD-1 KLF5 promoter-luciferase reporter. AID 1700, 2009. inhibition, % at 5 µM. hit rate 0.23% among 290,000;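 active = inhibition above a per-plate limit of that plate's mean compound inhibition plus 3 SD, cut at about 60% in these data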;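 note: higher means less KLF5 promoter-driven luciferase light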
Each line names hits and unclear results; the compound was inactive in the other large screens. Compounds with a hit are over-represented: about 2.1% of the library has one in this group of screens.

Cc1cc(NC(=O)CCC(=O)N(Cc2ccco2)C2(C(=O)NC3CCCCC3)CCCC(C)C2)no1 (configuration not stated)	none (no result: APP transl inh, BaF3 tox, Ba/F3 V617F tox)
CCOc1ccc(NC2=C(OC)C(=O)c3ccccc3C2=O)cc1	none
N/C(=N\NC(=O)c1sccc1OCc1ccc(Cl)cc1Cl)c1ccccn1	APP transl inh 61.5
CCc1nc(CN(C)C(=O)C2CCC(=O)N(Cc3cccc(F)c3)C2)no1 (configuration not stated)	none (no result: APP transl inh, BaF3 tox, Ba/F3 V617F tox)
O=S(=O)(c1ccc2ccccc2c1)N1CCN(C(=S)Nc2ccc(F)cc2)CC1	BaF3 tox 35
CCn1c(=O)cc(OCC(=O)N2CCCCCC2)c2ccccc21	APP transl inh 55
CCn1cc2nc(SCC(=O)Nc3ccc(OC)c(OC)c3)n(Cc3ccc(OC)cc3)c(=O)c2n1	none (no result: APP transl inh, BaF3 tox, Ba/F3 V617F tox)
CCCNC(=S)N1CCC(C(=O)c2ccc(Cl)cc2)CC1	none (no result: APP transl inh, BaF3 tox, Ba/F3 V617F tox)
COc1ccc(C(=O)Nc2cc(C)on2)c(OC)c1	none (no result: APP transl inh, BaF3 tox, Ba/F3 V617F tox)
C=CCn1c(Cc2cccs2)nnc1SCC(=O)Nc1ccc(C(=O)OCC)cc1	APP transl inh 47.4
Cc1nc2c(-c3ccc(Cl)cc3)c(C)[nH]n2c(=O)c1Cc1ccccc1	aSyn 5UTR inh 78, BaF3 tox 41, Ba/F3 V617F tox 31
COc1ccc(OC)c(-c2csc(NC(=O)c3ccc(OCC4CCCO4)cc3)n2)c1 (configuration not stated)	BaF3 tox 29.7
COc1cc2c(cc1OC)-c1cc(NC3CCCCCCC3)nc(=O)n1CC2	aSyn 5UTR inh 70
CC1(C)Cc2c(sc(NC(=O)C(=O)N3CCOCC3)c2C(N)=O)CO1	none (no result: APP transl inh, BaF3 tox, Ba/F3 V617F tox)
N=c1n(Cc2ccccc2)c2ccccc2n1CC(O)COc1ccc(Cl)cc1Cl (configuration not stated)	aSyn 5UTR inh 90
CCc1ccc2nc(SCC(=O)N3CC(=O)Nc4ccccc43)c(C#N)cc2c1	APP transl inh 93.7
COc1cccc(CNC(=O)C2CCN(c3nnc(N4CCCC4=O)s3)CC2)c1	none (no result: APP transl inh, BaF3 tox, Ba/F3 V617F tox)
COC(=O)CSC1=C(C#N)C(c2sccc2C)CC(=O)N1 (configuration not stated)	none
COc1ccc(N(CC(=O)N/N=C/c2cccnc2)S(=O)(=O)c2ccc(C)cc2)cc1OC	none (no result: APP transl inh, BaF3 tox, Ba/F3 V617F tox)
On1onc2c3cc(-c4ccccc4)nc3ccc21	APP transl inh 60.8, BaF3 tox 97.2, Ba/F3 V617F tox 99.6 (no result: aSyn 5UTR inh)
Cc1cn2c(=O)c(C(=O)NCc3ccc4c(c3)OCO4)cnc2s1	none (no result: APP transl inh, BaF3 tox, IEC-6 cytotox, Ba/F3 V617F tox, KLF5 inh)
CCCCCCOC(=O)C[N+](C)(C)CCOC1CC2CCC1(C)C2(C)C (configuration not stated)	BaF3 tox 80, Ba/F3 V617F tox 89
O=C(Nc1ccc(Oc2ccccc2)cc1)C1CC1	none
CCOc1ccc(C(=O)N[C@H](C(=O)Nc2cccc(S(=O)(=O)N3CCCCC3)c2)C(C)C)cc1	aSyn 5UTR inh 76
Cc1cccc2sc(N(CCCN(C)C)C(=O)CN3C(=O)c4ccccc4C3=O)nc12	none
O=C(CCCOc1ccccc1)N1CCN(c2ccccc2)CC1	none
CN(C)CCC(=O)C(Cc1ccccc1)c1ccccc1 (configuration not stated)	aSyn 5UTR inh 99 (no result: APP transl inh, BaF3 tox, IEC-6 cytotox, Ba/F3 V617F tox, KLF5 inh)
CCNC1=C(Cl)C(=O)c2ccccc2C1=O	none
c1ccc(-c2ncc3c(ccc4ccccc43)n2)cc1	aSyn 5UTR inh 68.1
CC(c1ccccc1)n1c(S(=O)(=O)O)nc2ccccc21 (configuration not stated)	BaF3 tox 58.4
CC(C)CNC(=O)c1coc(=O)c(Br)c1	APP transl inh 47
COCCCNc1nc(N)c([N+](=O)[O-])c(NC2CCCCC2)n1	aSyn 5UTR inh 90 (no result: APP transl inh, BaF3 tox, Ba/F3 V617F tox)
Cn1cnc([N+](=O)[O-])c1S(=O)(=O)c1cccc(Cl)c1	BaF3 tox 102, IEC-6 cytotox 68, Ba/F3 V617F tox 86
CCCNC(=S)N1CCC(C(=O)c2ccc(OC)cc2)CC1	APP transl inh 60
Cc1cccc(N2C(N)=NC(N)=NC23CCCCC3)c1	BaF3 tox 61, Ba/F3 V617F tox 61
O=C1C2C3C=CC(C3)C2C(=O)N1/N=C/c1cn(Cc2ccccc2)c2ccccc12 (configuration not stated)	aSyn 5UTR inh 66
